A selection: hits, their analogues and other compounds. The true share with any hit is near 1.3%.
PKM2 act: PKM2 (human) enzyme activation; P14618; 260,000 compounds, 0.34% hits; AID 1631; purified PKM2, Kinase-Glo ATP luminescence, activation; response scale: 0% is enzyme alone, no compound; Potency, µM (series often up to 57.5 µM), without a hit: top-dose activation, actives largely listed as activators; also: potency is read from the fitted curve at half-maximal effect; % is scaled to controls: 0 for no effect and ±100 for the full control effect; nearly all actives have a fitted effect of over 55% in size
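Purified hPK-M2 (>95%) run at intermediate activity with 0.1 mM ADP and 0.5 mM PEP in 50 mM imidazole pH 7.2, KCl, MgCl2; 1 h room temperature. ATP formed read by Kinase-Glo luminescence; normalized to uninhibited and no-enzyme controls.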
IL2 activator: activators of IL-2; AID 652025; IL-2 activation reporter assay, cell-based qHTS; stimulated with anti-CD3/CD4/CD28 beads; in transgenic mouse T cells; activation, % (series mostly up to about 46 µM); 360,000 compounds, 0.065% hits; in the data active = activation above about 50%; inconclusive = mostly about 30% to 49%; also: 0% is about no effect
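Unstimulated transgenic mouse T cells, 750 per well, received compound and, after 60 minutes, anti-CD3/anti-CD4 bead plus anti-CD28 stimulation. EGFP and DsRed were quantified after 18 hours.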
BRCA1 expr up: activators of BRCA1 expression; MCF7-BRCA1-FFLuc reporter, luminescence, 48 h; response scale: scaled: vehicle 0%, 10 µM genistein 100%; Potency, µM (highest dose often 46.1 µM), without a hit: top-dose activation, actives largely listed as activators; AID 624202; 380,000 compounds, 1.1% hits; also: potency is read from the fitted curve at half-maximal effect; nearly all actives have a fitted effect of over 80% in size
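MCF7 cells carrying a BRCA1-firefly luciferase reporter (2000 cells/well, phenol-red free MEM) were attached for 2 h at 37 °C, then given compounds for 48 h. Luminescence was read 15 min after luciferase reagent; activity normalized to genistein (10 microM) and DMSO.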
a7 integrin act: activators of alpha7 integrin expression for muscular dystrophy. Potency, µM (doses to about 38.3 µM), for the others: top-dose activation, actives largely listed as activators. alpha7betagal myoblasts, beta-gal FDG fluorescence, 48 h. 350,000 compounds, 0.064% hits;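 also: potency is read from the fitted curve at half-maximal effect; 100% = response of the positive control SU9516; nearly all actives have a fitted effect of over 60% in size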
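Alpha7betagal+/- myoblasts (passage 13) were plated 16-24 hr, then exposed to compounds (1:260 dilution of DMSO stock) for 48 hours at 37C. After MPER lysis, β-galactosidase reporter activity was read as FDG fluorescence (ex 480/em 540) after 30 minutes.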
Apoferritin bind: candidate novel general anesthetic via apoferritin binding; 350,000 compounds, 0.074% hits; apoferritin/1-aminoanthracene competitive binding, fluorescence; Potency, µM (top dose mostly 77.5 µM), inactives show at the highest dose activity change, negative = displacement, actives largely listed as inhibitors; P02791; also: potency is read from the fitted curve at half-maximal effect; % is scaled to controls: 0 for no effect and ±100 for the full control effect; nearly all actives have a fitted effect of over 20% in size
Target sequence (P02791 2-175 limits assumed): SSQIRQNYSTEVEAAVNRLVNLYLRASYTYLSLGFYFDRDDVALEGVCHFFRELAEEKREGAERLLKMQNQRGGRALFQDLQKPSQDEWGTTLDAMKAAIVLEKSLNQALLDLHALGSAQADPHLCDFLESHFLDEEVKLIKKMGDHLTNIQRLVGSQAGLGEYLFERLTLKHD
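10 uM apoferritin + 50% sat. 1-AMA, PBS; cpd 10 min RT; Ex380/Em535 endpoint; normalized to free probe vs complex; 4-param Hill fit; propofol titration as pos. ctrl.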
The depositor's hits bear a star; ? = inconclusive; · = not tested or not shown; [ ] = another dose, or the depositor's remark. Unless noted, calls follow the shape of the dose curve; as a rule, active = well fitted curve in the direction sought with a large enough effect; inconclusive = small, poorly fitted or top-dose-only effect, or another doubt; inactive = no such curve, though single readings can be large; an effect the other way counts as inactive or inconclusive.

SMILES	PKM2 act	IL2 activator	BRCA1 expr up	a7 integrin act	Apoferritin bind
CCOC(=O)Cn1c(=O)oc2cc(S(=O)(=O)N3CCN(c4cc(C)ccc4C)CC3)ccc21	·	·	·	·	31.1%
COC(=O)c1ccc(C2NC(c3ccc4c(c3)OCO4)=CC(c3ccccc3O)N2)cc1 (stereo not given)	·	·	3.8%	·	·
O=[N+]([O-])c1ccccc1S(=O)(=O)NCCC1=CCCCC1	-1.6%	0.0	3.1%	-19.8%	10µM*
CCS(=O)(=O)c1ccc(O)c(NC(=O)/C=C/c2ccccc2)c1	-5.1%	0.1	12.6µM*	12.6%	-7.7%
O=C(Cc1cccs1)N/N=C/C=C\c1ccco1	?	1.9	75.7%	-1.4%	-8.9%
O=C1OCCC1N(C(=O)C1CC1)c1cccc(Cl)c1 (stereo not given)	·	·	·	·	2.4%
CN(C)S(=O)(=O)c1ccc(C(=O)NCc2cccs2)cc1	6.31µM*	-1.6	20.6%	5.3%	-8.3%
COc1ccc(/C=C2\OC(=O)c3c(OC)cccc32)cc1OC	-5.7%	0.2	10µM*	-13.8%	730.2%
CCCN1C(=O)S/C(=C\c2ccc(N3CCOCC3)cc2C)C1=O	-5.9%	·	·	·	-8.1%
CCOC(=O)c1ccc(N)cc1	·	1.1	-12.0%	·	-4.1%[29.3 µM]
CC[n+]1ccnc2ccccc21	·	·	-10.5%	·	·
O=S(=O)(Nc1cccc2cccnc12)c1cccs1	·	·	-69.8%	·	·
Cc1ccc(NC(=O)C(=O)NCC2CCCO2)cc1C (stereo not given)	-24.1%	4.8	?	-24.9%	-13.4%
COC(=O)c1c(-c2cc(C)ccc2C)csc1NC(=O)C1CC=CCC1C(=O)O (stereo not given)	-0.1%	-3.0	-5.4%	-25.1%	-18.5%
Cc1cc(C)c2nc(SCC(=O)Nc3cc(C)on3)c(C#N)cc2c1	1.12µM*	0.3	-0.1%	0.0%	4.5%
O=C(Nc1ccc(CN2CCCCC2)cc1)Nc1ccccc1Cl	6.5%	1.0	7.08µM*	-35.9%	-18.6%
CC(Oc1ccc(Cl)cc1Cl)c1nc(-c2ccccn2)no1 (stereo not given)	2.8%	-0.7	11.2µM*	-21.3%	?
O=[N+]([O-])c1ccccc1N/N=C\c1ccccc1Cl	-11.0%	-1.1	2.51µM*	3.3%	-8.0%
CCCCc1nc2c(c3c1C[C@H](C)OC3)CN(S(=O)(=O)c1ccc(C)cc1)CC2	-7.7%[11.5 µM]	·	·	·	·
COc1ccc2cc(CCNC(=O)c3cccs3)c(=O)[nH]c2c1	3.6%	-2.5	2.82µM*	13.3%	-1.2%
O=C(NNC(=O)c1ccccc1Br)c1ccccc1Cl	0.2%	-1.8	0.0%	-14.2%	-3.9%
CSCCC1NC(=O)N(CC(=O)Nc2ccc(-c3ccccc3)cc2)C1=O (stereo not given)	-1.1%	-1.6	69.9%	5.7%	-14.9%
NC(=O)c1ccsc1NC(=O)c1ccc(S(=O)(=O)N2CCCCC2)cc1	2.9%	-3.0	80.9%	-14.8%	?
Nc1nc(-c2ccc(Oc3ccccc3)cc2)cs1	-1.9%[11.5 µM]	0.1	11.2µM*	?	-12.1%
Cc1ccc(S(=O)(=O)N2CCN(c3nc(-c4cncn4C)nc4ccccc34)CC2)cc1	·	·	-31.5%	·	·
SMILES	PKM2 act	IL2 activator	BRCA1 expr up	a7 integrin act	Apoferritin bind
C/C(N)=C(/C#N)C(=O)COC(=O)CC12CC3CC(CC(C3)C1)C2	-0.6%	-0.7	-0.3%	-25.4%	17.8µM*
Cc1ccc(S(=O)(=O)Nc2ccc(O)c3cccnc23)cc1	10µM*	0.1	-78.0%	-21.2%	-2.3%
O=C(NCCCc1nc2ccccc2n1CCCCOc1ccccc1)C1CCCCC1	·	·	0.0%	·	·
CCc1cccc2cc(C(O)CNC(C)(C)C)oc12 (stereo not given)	·	·	·	·	-3.7%
CCOc1ccc(NC(=O)c2nccnc2CO)cc1	-37.4%	0.4	5.62µM*	-18.2%	-11.8%
Fc1ccc(CSc2ncnc3ccccc23)cc1	25.1µM*	0.6	-4.6%	20.6%	?
CC(CC(=O)c1cccs1)CC(=O)c1cccs1	1.5%	1.0	12.6µM*	-7.8%	-11.3%
C/C(=N\NC(=O)c1ccc(N2CCCC2=O)cc1)c1ccccc1	·	0.9	26.5%	14.7%	-8.8%
